The source made the active and inactive calls. Rule for the calls: active = hit-call score of the fitted dose curve at least 0.9, where 1 is the maximum; inactive = score below 0.9.

System in one assay: not listed separately
Put plainly: ATG_BRE_CIS: Attagene CIS-FACTORIAL HepG2 Assay for human Bone Morphogenetic Protein (BMP) Response Element (BRE) (AID 2282933). To be noted: HepG2 BMP response element reporter, Attagene transcription factor profiling; actives raise or lower the signal. The procedure, abridged: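 Multiplexed cis-reporter assay, HepG2, 24 h exposure. mRNA from reporter units quantified via RT-PCR/CE; DMSO baseline; bidirectional curve fit.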
For the compound `Cc1cc(=O)n(-c2ccccc2)n1C`, the result was inactive.
Still for that read-out and setting: to `CC1(C)[C@H]2CC[C@]1(C)C(=O)C2` belongs “inactive”.
On the same count and under the same terms, to `C=C[Si](OC(C)=O)(OC(C)=O)OC(C)=O` belongs “inactive”.
With `COC=O`, the result was inactive.
The same measure, in the same setting: to `C=CC=CC=CCCCCC` belongs “inactive”; to `Cc1ccc(N/N=c2\c(=O)cc/c(=N/Nc3ccc(S(=O)(=O)O)cc3)c2=O)c(C)c1`, “inactive”; to `C1CN(SSN2CCOCC2)CCO1`, “inactive”.
Still for that read-out and setting: to `O=S(=O)(O)c1cc(S(=O)(=O)O)c2ccc3c(S(=O)(=O)O)cc(S(=O)(=O)O)c4ccc1c2c43` belongs “inactive”.
On the same count and under the same terms, to `CCC(CC)C(=O)O` belongs “inactive”.
With `O=C1c2ccccc2C(=O)C1c1nc2ccccc2c(Br)c1O`, the AC50 was 100 µM (active).
Take `NNC(=O)c1cccc(C(=O)NN)c1`: the compound was classed as inactive.
On the same count and under the same terms, the value for `CC(=O)Nc1ccc2c(c1)Cc1cc(NC(C)=O)ccc1-2` was “inactive”.
Still for that read-out and setting: the value for `CCOC(=O)c1ccc(N(C)C)cc1` was “inactive”.
Consider `C=C(C)[C@@H]1CCC2=CCC[C@@H](C)[C@]2(C)C1`, for which the outcome was inactive.
The same measure, in the same setting: the value for `CCCNC(=O)NS(=O)(=O)c1ccc(Cl)cc1` was “inactive”; that for `COCc1c(C(C)C)nc(C(C)C)c(/C=C/[C@@H](O)C[C@@H](O)CC(=O)O)c1-c1ccc(F)cc1` was “inactive”; that for `COC(F)(F)C(F)(C(F)(F)F)C(F)(F)F` was “inactive”.
Consider `Nc1ccc(N=Nc2ccccc2)c(N)n1`, for which the compound was classed as inactive.
On the same count and under the same terms, the value for `Cc1ccc2c(c1)C(=O)c1ccccc1C2=O` was “inactive”; that for `CC(C)(C)c1n[nH]c(=O)n(N)c1=O` was “inactive”.
Same read-out and setting: to `COc1ccc2nc(N)sc2c1` belongs “inactive”; to `COC(=O)c1c(C)cc(O)c(C)c1O`, “inactive”.
Still for that read-out and setting: to `CC1(C)O[C@@H]2C[C@H]3[C@@H]4C[C@H](F)C5=CC(=O)C=C[C@]5(C)[C@@]4(F)[C@@H](O)C[C@]3(C)[C@]2(C(=O)CO)O1` belongs “inactive”; to `CCC(=O)Oc1ccc(/C(CC)=C(\CC)c2ccc(OC(=O)CC)cc2)cc1`, “inactive”.
With `c1ccc(CNCc2ccccc2)cc1`, the outcome was inactive.
Take `CCCCCCCCCCC=CC#N`: the outcome was inactive.
As for `C=C[Si](C)(C)O[Si](C)(C)C=C`, the result was inactive.
Regarding `Cc1ccc(N)c([N+](=O)[O-])c1`, the compound was classed as inactive.
For the compound `CCOC(=O)N1CCC(=C2c3ccc(Cl)cc3CCc3cccnc32)CC1`, the outcome was inactive.
Consider `NC(=O)NNC(N)=O`, for which the compound was classed as inactive.
On to `CCC(C)C=O` (stereo not given), for which the compound was called inactive.
On the same count and under the same terms, the value for `O=P(O)(O)Oc1ccccc1` was “inactive”.
`CCCCC(CC)COC(=O)c1ccccc1O` (stereo not given): the call was inactive.
As to `CC(=O)Oc1ccc(C)cc1`, the compound was called inactive.
Take `C[C@]12C=CC(=O)C=C1CC[C@@H]1[C@@H]2[C@@H](O)C[C@@]2(C)[C@H]1CC[C@]2(O)C(=O)CO`: the outcome was inactive.
The same measure, in the same setting: to `CC(C)c1ccc2cc(C(C)C)ccc2c1` belongs “inactive”; to `CCC(CO)CO`, “inactive”.
As to `O=c1cc(-c2ccccc2)oc2ccccc12`, the concentration at half-maximal activity (AC50) is 133 µM (active).
For the compound `O=Cc1ccc(CO)o1`, the call was inactive.
In the case of `CC1=CC[C@H]2C[C@@H]1C2(C)C`, the result was inactive.

In the next assay the target is Retinoic acid receptor alpha (Homo sapiens) (UniProt P10276). Put plainly: ATG_DR5_RAR_CIS: Attagene CIS-FACTORIAL HepG2 Assay for human Retinoic Acid Receptor Alpha (RARE), DR5 submotif (AID 2282934).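 For AC50: reporter responds to endogenous RAR alpha beta and gamma in HepG2 not RARA alone.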 To be noted: HepG2 Attagene cis-factorial RARE DR5 reporter, mRNA; actives raise or lower the signal. The procedure, abridged: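 Transfected HepG2 reporter cells are exposed to chemicals for 24 h. Then RNA is extracted and the DR5 element reporter transcript is measured by RT-PCR and capillary electrophoresis, with bidirectional curve fitting relative to DMSO.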
Sequence of Retinoic acid receptor alpha (Homo sapiens) (P10276 whole entry, looked up): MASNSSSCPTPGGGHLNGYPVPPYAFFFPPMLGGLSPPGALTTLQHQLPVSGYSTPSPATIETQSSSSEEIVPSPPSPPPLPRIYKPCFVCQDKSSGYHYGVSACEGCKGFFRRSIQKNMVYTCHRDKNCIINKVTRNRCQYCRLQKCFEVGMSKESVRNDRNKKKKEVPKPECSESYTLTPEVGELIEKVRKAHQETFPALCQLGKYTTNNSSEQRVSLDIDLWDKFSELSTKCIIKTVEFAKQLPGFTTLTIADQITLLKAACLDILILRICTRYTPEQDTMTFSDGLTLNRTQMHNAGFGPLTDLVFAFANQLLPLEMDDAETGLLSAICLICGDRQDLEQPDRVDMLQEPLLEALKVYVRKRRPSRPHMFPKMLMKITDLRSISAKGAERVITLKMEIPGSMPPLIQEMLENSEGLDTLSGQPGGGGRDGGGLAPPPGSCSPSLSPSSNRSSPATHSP
In the case of `Cc1cc(=O)n(-c2ccccc2)n1C`, the compound was called inactive.
For the compound `CC1(C)[C@H]2CC[C@]1(C)C(=O)C2`, the call was inactive.
Same read-out and setting: the value for `C=C[Si](OC(C)=O)(OC(C)=O)OC(C)=O` was “inactive”; that for `COC=O` was “inactive”.
Consider `C=CC=CC=CCCCCC`, for which the call was inactive.
On to `Cc1ccc(N/N=c2\c(=O)cc/c(=N/Nc3ccc(S(=O)(=O)O)cc3)c2=O)c(C)c1`, for which the call was inactive.
On the same count and under the same terms, the value for `C1CN(SSN2CCOCC2)CCO1` was “inactive”; that for `O=S(=O)(O)c1cc(S(=O)(=O)O)c2ccc3c(S(=O)(=O)O)cc(S(=O)(=O)O)c4ccc1c2c43` was “inactive”.
The same measure, in the same setting: to `CCC(CC)C(=O)O` belongs “inactive”; to `O=C1c2ccccc2C(=O)C1c1nc2ccccc2c(Br)c1O`, “inactive”.
Turning to `NNC(=O)c1cccc(C(=O)NN)c1`, the compound was called inactive.
Take `CC(=O)Nc1ccc2c(c1)Cc1cc(NC(C)=O)ccc1-2`: the compound was classed as inactive.
The same measure, in the same setting: to `CCOC(=O)c1ccc(N(C)C)cc1` belongs “inactive”; to `C=C(C)[C@@H]1CCC2=CCC[C@@H](C)[C@]2(C)C1`, “inactive”.
For `CCCNC(=O)NS(=O)(=O)c1ccc(Cl)cc1`, the result was inactive.
Same read-out and setting: to `COCc1c(C(C)C)nc(C(C)C)c(/C=C/[C@@H](O)C[C@@H](O)CC(=O)O)c1-c1ccc(F)cc1` belongs “inactive”; to `COC(F)(F)C(F)(C(F)(F)F)C(F)(F)F`, “inactive”.
On to `Nc1ccc(N=Nc2ccccc2)c(N)n1`, for which the outcome was inactive.
Consider `Cc1ccc2c(c1)C(=O)c1ccccc1C2=O`, for which the result was inactive.
On to `CC(C)(C)c1n[nH]c(=O)n(N)c1=O`, for which the call was inactive.
`COc1ccc2nc(N)sc2c1`: the compound was called inactive.
On the same count and under the same terms, the value for `COC(=O)c1c(C)cc(O)c(C)c1O` was “inactive”; that for `CC1(C)O[C@@H]2C[C@H]3[C@@H]4C[C@H](F)C5=CC(=O)C=C[C@]5(C)[C@@]4(F)[C@@H](O)C[C@]3(C)[C@]2(C(=O)CO)O1` was “inactive”.
`CCC(=O)Oc1ccc(/C(CC)=C(\CC)c2ccc(OC(=O)CC)cc2)cc1`: the compound was classed as inactive.
Same read-out and setting: the value for `c1ccc(CNCc2ccccc2)cc1` was “inactive”; that for `CCCCCCCCCCC=CC#N` was “inactive”; that for `C=C[Si](C)(C)O[Si](C)(C)C=C` was “inactive”.
Consider `Cc1ccc(N)c([N+](=O)[O-])c1`, for which the outcome was inactive.
On to `CCOC(=O)N1CCC(=C2c3ccc(Cl)cc3CCc3cccnc32)CC1`, for which the outcome was inactive.
In the case of `NC(=O)NNC(N)=O`, the call was inactive.
On the same count and under the same terms, the value for `CCC(C)C=O` (stereo not given) was “inactive”; that for `O=P(O)(O)Oc1ccccc1` was “inactive”.
As to `CCCCC(CC)COC(=O)c1ccccc1O` (stereo not given), the call was inactive.
The same measure, in the same setting: to `CC(=O)Oc1ccc(C)cc1` belongs “inactive”; to `C[C@]12C=CC(=O)C=C1CC[C@@H]1[C@@H]2[C@@H](O)C[C@@]2(C)[C@H]1CC[C@]2(O)C(=O)CO`, “inactive”.
As for `CC(C)c1ccc2cc(C(C)C)ccc2c1`, the AC50 is 67 µM (active).
Turning to `CCC(CO)CO`, the compound was classed as inactive.
Same read-out and setting: the value for `O=c1cc(-c2ccccc2)oc2ccccc12` was “inactive”; that for `O=Cc1ccc(CO)o1` was “inactive”; that for `CC1=CC[C@H]2C[C@@H]1C2(C)C` was “inactive”.

What is called AC50 is the midpoint of the concentration-response curve, whichever way the signal moves.

Source of the values: PubChem BioAssay (EPA / NIEHS).
